High-throughput results deposited in PubChem by Broad Institute.
Compounds with a hit are over-represented: about 1.1% of the library has one in this group of screens.
Glyco luc inh: blocks N-linked glycosylation in D54 reporter cells | D54 ERlucT glycosylation luciferase reporter, 24 h; percent of 100 nM tunicamycin response | reporter increase, % at 12.5 µM | 360,000 tested, 0.23% active;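 active means mean luciferase reporter signal, scaled so untreated is 0 and the glycosylation-blocking control 100, at or above a set limit in every replicate; inconclusive means mean reaches the limit but not every replicate does; inactive means mean below the limit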;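 further: luciferase carries N-glycosylation sites so blocking glycosylation raises the light; 0% = median of neutral control wells and 100% = median of 100 nM tunicamycin wells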
HDAC3 inhib: human HDAC3 inhibition; O15379; 320,000 tested, 0.15% active; recombinant HDAC3, fluorogenic peptide/trypsin coupled, fluorescence; AID 2718; inhibition, % at 8.3 µM; in the data active means inhibition above about 26%, passing the limit was not always enough; inconclusive means no clear call, values can overlap the other calls
LANA DNA inh: inhibitors of KSHV LANA C-terminal domain DNA binding | MBP-C-LANA/FAM-LBS DNA binding, fluorescence polarization | inhibition, % at 9 µM | 340,000 tested, 0.078% active;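 active means highest replicate inhibition at or above 60% at 9 µM, even if other replicates fall short; inactive means all replicates below 60% inhibition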;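 further: 0% = neutral control wells and 100% = 4 µM acridine orange control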
Keap1-Nrf2 PPI: Keap1-Nrf2 (human) interaction inhibition. 340,000 tested, 0.15% active. Keap1 Kelch-Nrf2 peptide fluorescence polarization, 1536-well. inhibition, % at 9.4 µM. AID 504523; in the data active means inhibition above about 12%; inconclusive means no clear call, values can overlap the other calls; inactive means below about 7.3%;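 further: human Keap1 Kelch domain with fluorescein labeled Nrf2 9mer peptide probe; 0% = neutral control wells and 100% = peptide positive control; higher means more block of Keap1 binding to Nrf2 peptide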
Target sequence (Q14145 whole entry, looked up, the tested form may be a part): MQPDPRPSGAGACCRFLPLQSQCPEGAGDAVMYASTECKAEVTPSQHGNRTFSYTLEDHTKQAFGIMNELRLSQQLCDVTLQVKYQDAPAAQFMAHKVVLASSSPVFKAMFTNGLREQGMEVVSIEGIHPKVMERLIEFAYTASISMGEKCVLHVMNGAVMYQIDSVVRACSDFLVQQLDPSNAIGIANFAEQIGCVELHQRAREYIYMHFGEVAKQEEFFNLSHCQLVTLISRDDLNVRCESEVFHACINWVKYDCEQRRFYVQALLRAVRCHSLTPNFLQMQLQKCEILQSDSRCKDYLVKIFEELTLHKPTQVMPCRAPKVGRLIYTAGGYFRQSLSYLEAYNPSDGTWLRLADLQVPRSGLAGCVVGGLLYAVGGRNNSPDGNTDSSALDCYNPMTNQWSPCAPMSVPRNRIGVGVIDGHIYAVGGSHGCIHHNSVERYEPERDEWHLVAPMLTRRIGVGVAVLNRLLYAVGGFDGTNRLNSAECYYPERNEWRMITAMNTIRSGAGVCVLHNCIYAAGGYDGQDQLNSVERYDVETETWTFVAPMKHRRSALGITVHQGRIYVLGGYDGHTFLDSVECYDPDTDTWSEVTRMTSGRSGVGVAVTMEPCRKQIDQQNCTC
NSD2 inh: inhibitors of human histone methyltransferase NSD2; NSD2 peptide methylation, AlphaScreen, 120 min; inhibition, % at 12.5 µM; 310,000 tested, 0.54% active; in the data active means inhibition above about 50%
Casp6 inh: inhibitors of human caspase-6; 350,000 tested, 0.53% active; purified caspase-6, Z-VEID-R110 cleavage fluorescence; AID 686996; P55212; inhibition, % at 12.5 µM;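 active means mean inhibition across replicates at least about 35%, with every replicate also reaching that limit, limit read from the data; inconclusive means only one of the two criteria met; inactive means neither criterion met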;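 further: 0% = median of neutral control wells and 100% = no fluorescence left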
* hit, by the source's call; ? = inconclusive; . = not tested or not shown.

SMILES	Glyco luc inh	HDAC3 inhib	LANA DNA inh	Keap1-Nrf2 PPI	NSD2 inh	Casp6 inh
CN1CCN(C(=O)[C@@H]2[C@@H](CO)[C@@H]3Cn4c(ccc(C5=CCCC5)c4=O)[C@H]2N3S(C)(=O)=O)CC1	.	.	.	.	.	1.5
COc1cc2cc(/C=C/C(=O)c3ccco3)c(Cl)nc2cc1OC	48.8*	12.0	0.5	-46.0	25.0	.
CCOc1ccc(-n2c(COc3ccccc3)nnc2SCc2nc3ccccc3[nH]2)cc1	.	.	.	.	-2.9	.
Cc1ccc2cc(F)ccc2n1	.	.	.	.	-4.6	-2.8
COCC(=O)N1CCC2(CC1)CN(Cc1nccs1)[C@H](CO)c1c2c2ccc(OC)cc2n1C	.	.	.	.	.	-0.6
COc1ccc(/C=C/C(=O)NCc2cccnc2)cc1	1.6	6.6	1.0	0.0	-2.0	1.6
CC(=O)N[C@H]1CC[C@@H](CCNC(=O)C2CCCC2)O[C@H]1CO	.	.	.	.	.	7.8
O=C(C[C@@H]1C=C[C@@H](NC(=O)NC2CCCCC2)[C@@H](CO)O1)NCc1ccc(Cl)cc1	.	.	.	.	.	2.3
CCCCNc1nc(NCc2ccccc2)nc2ccccc12	.	.	.	.	.	44.4*
CC(C)NC(=O)Nc1ccc2c(c1)C(=O)N([C@@H](C)CO)C[C@@H](C)[C@H](CN(C)C(=O)c1ccccc1)OCCCC[C@@H](C)O2	.	.	.	.	.	0.1
CCCN1CNC(=S)N(c2ccccc2C)C1	0.6	0.4	1.5	-2.8	0.7	56.3*
CCC12CN(C(=O)c3ccco3)CC(CC)(CN(C(=O)c3ccco3)C1)C2=O	0.6	-7.8	1.0	-7.9	0.4	55.3*
Nc1c(N)c2ccccc2oc1=O	3.8	-0.2	1.1	-0.4	0.6	.
COc1ccc(OC)c(N/C(=N/c2nc(C)cc(C)n2)NC(C)=O)c1	1.4	-4.9	-0.1	-2.3	3.3	52.7*
Cc1ccccc1-c1ccc([C@H]2[C@@H](CO)N3CCCCN(C(=O)CN4CCOCC4)C[C@H]23)cc1	.	.	.	.	.	-2.1
ClCc1nc2ccccc2c2ccccc12	63.0*	4.8	-2.1	-3.1	14.0	-0.3
O=C1c2nc3cc(-c4ccco4)[nH]n3c(=O)c2CN1Cc1ccccc1	0.5	-136.8	.	.	0.1	71.2*
O=C(CCN1C(=O)/C(=C\C=C\c2ccccc2)SC1=S)Nc1ccc(C(=O)O)cc1	-1.1	.	1.2	-3.6	4.2	49.0*
C[C@@H]1CN([C@H](C)CO)C(=O)Cc2cc(NC(=O)CCN3CCOCC3)ccc2O[C@H]1CN(C)S(=O)(=O)c1ccc(Cl)cc1	.	.	.	.	.	1.8
O=C(NCc1ccccc1Cl)c1ccc2nc[nH]c2c1	0.9	2.7	2.1	-2.1	8.2	38.7*
Cc1ccc(-c2nc3ncccc3o2)cc1NC(=O)c1ccc([N+](=O)[O-])o1	35.8*	-0.1	-0.1	-3.6	1.7	.
CCOC(=O)c1c(C)oc2c1c(C=NC1CCS(=O)(=O)C1)c(O)c1ccccc12 (stereo unspecified)	3.2	-0.4	4.3	-6.8	87.5*	.
Cc1cc(C)c(C(=O)C(C)OC(=O)C2=COCCO2)cc1C (stereo unspecified)	0.7	-2.6	1.0	-1.2	-5.7	58.0*
CN(C)C(=O)c1ccc(-c2ccc([C@@H]3[C@@H](CO)N4CCCCN(S(C)(=O)=O)C[C@H]34)cc2)cc1	.	.	.	.	.	0.7
N#Cc1ccc(-c2ccc([C@@H]3[C@@H](CO)N4C(=O)CN(C(=O)C5CCC5)C[C@@H]34)cc2)cc1	.	.	.	.	.	0.4
SMILES	Glyco luc inh	HDAC3 inhib	LANA DNA inh	Keap1-Nrf2 PPI	NSD2 inh	Casp6 inh
CC(C)(C)OC(=O)N[C@@H](Cc1ccccc1)c1nnc(S(=O)(=O)Cc2cccc(F)c2)o1	.	69.2*	.	.	.	.
CCC(=O)N(C)C[C@@H]1Oc2cc(-c3ccccc3OC)ccc2S(=O)(=O)N([C@@H](C)CO)C[C@@H]1C	.	.	.	.	.	0.6
O=C(O)C1Nc2c(O)cccc2C2C=CCC12 (stereo unspecified)	2.0	-0.2	13.4	2.5	26.3	92.5*
O=C(CCl)N1CCN(S(=O)(=O)c2ccc3ccccc3c2)CC1	11.9	5.3	1.1	-3.6	.	74.1*
C[C@H](CO)N1C[C@H](C)[C@@H](CN(C)S(=O)(=O)c2ccc(F)cc2)Oc2ccc(NS(C)(=O)=O)cc2CC1=O	.	.	.	.	.	43.7*
O=C(NCc1ccc(F)cc1)C1CCCN1S(=O)(=O)c1ccc(F)cc1 (stereo unspecified)	0.1	.	.	.	-0.4	1.7
CN(CC(=O)Nc1ccccc1Cl)C(=O)c1cccc(-n2cccc2)c1	0.8	0.4	-0.5	-7.6	0.8	-0.1
C[C@@H]1CCCCO[C@@H](CN(C)Cc2ccncc2)[C@@H](C)CN([C@@H](C)CO)C(=O)c2cc(NC(=O)CCC(F)(F)F)ccc2O1	.	.	.	.	.	-5.7
O=C(O)CN1C(=O)/C(=C\c2ccccc2OCc2ccc(Cl)cc2Cl)SC1=S	-10.8	0.3	3.7	2.6	8.1	52.0*
CCSC1=N/C(=C\c2ccc(-c3ccccc3[N+](=O)[O-])o2)C(=O)S1	1.7	-3.0	11.8	7.9	1.8	.
COc1ccc(Oc2ccc(/C=C/C(=O)c3cccc(OC)c3)cc2[N+](=O)[O-])cc1	49.6*	-2.2	3.0	-5.5	-1.2	-1.7
C[C@@H]1CN([C@H](C)CO)C(=O)c2cc(NC(=O)CCC(F)(F)F)ccc2O[C@@H](C)CCCCO[C@@H]1CN(C)Cc1ccc(C(=O)O)cc1	.	.	.	.	.	0.8
Cc1ccc(CN2CCC(=O)N2)cc1	1.6	-9.5	-0.8	-4.5	-0.7	-2.5
O=C(/C=C1\SC(=O)N(CC(=O)Nc2ccc(Cl)cc2)C1=O)Nc1ccc(F)cc1	2.6	-6.9	-0.5	-0.5	.	42.7*
CCCCn1nnnc1-c1nc2ccccc2[nH]c1=O	.	.	.	.	.	1.1
CCOc1cc(N2CCOCC2)c(OCC)cc1NC(=O)c1[nH]c(C)c(C(C)=O)c1C	29.0*	4.4	0.5	-3.9	0.3	2.2
O=c1cc(-c2ccc(O)cc2)oc2cc(O)c(C3OC(CO)C(O)C(O)C3O)c(O)c12 (stereo unspecified)	24.6	2.7	14.9	-5.9	.	37.1*
CCS(=O)(=O)N1CC2(C1)[C@@H](c1ccccc1)[C@H](CO)N2Cc1ccc(F)cc1	.	.	.	.	.	0.6
CCCCCN(C(=O)CCC(=O)OC(C)C(=O)NC1CCCCC1)c1c(N)n(CCCC)c(=O)[nH]c1=O (stereo unspecified)	3.0	2.1	1.1	-2.1	-0.2	43.1*
COc1ccc(S(=O)(=O)Nc2ccc3c(c2)C(=O)N([C@H](C)CO)C[C@H](C)[C@H](CN(C)Cc2ccc(Oc4ccccc4)cc2)O3)cc1	.	.	.	.	.	0.6
CCCCNS(=O)(=O)c1cc(-c2nn(C)c(=O)c3ccccc23)ccc1C	-1.2	-11.9	0.8	-0.3	-1.9	35.8*
CCCNC(=O)[C@H]1[C@H](CO)[C@H]2Cn3c(cccc3=O)[C@H]2N1Cc1cccc(F)c1	.	.	.	.	.	0.3
